Screening data as filed in PubChem BioAssay.
CIT2 TOR yeast = yeast TOR pathway CIT2-GFP modulation. S. cerevisiae CIT2-GFP strain, flow cytometry, 3 h; 100 means same as DMSO wells. GFP response vs DMSO, % at 10 µM. actives 0.065% (n = 320,000). AID 2029;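 active = GFP response relative to DMSO above a set limit, near the screen mean plus 3 SD, cut at about 150% in these data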;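 note: ratio of well median GFP fluorescence to mean of DMSO wells on the plate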
LAP4-GFP MLPCN = yeast TOR pathway LAP4-GFP modulation; S. cerevisiae LAP4-GFP multiplex, flow cytometry GFP, 3 h; median GFP as percent of DMSO wells; AID 2023; GFP response vs DMSO, % at 10 µM; actives 0.34% (n = 320,000);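 active = GFP response vs DMSO above a set limit, about the screen mean plus 3 SD, cut at about 150% in these data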
AGP1 TOR yeast = yeast TOR pathway AGP1-GFP modulation | actives 0.02% (n = 320,000) | AID 2066 | S. cerevisiae AGP1-GFP multiplex flow cytometry, 3 h; GFP as percent of DMSO wells | GFP response vs DMSO, % at 10 µM;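 active = GFP response relative to DMSO above a set limit, near screen average plus 3 SD, cut at about 150% in these data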;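 note: median GFP channel fluorescence of the gated AGP1 strain per well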
MEP2 TOR yeast = modulators of TOR pathway MEP2-GFP in S. cerevisiae; S. cerevisiae MEP2-GFP strain, flow cytometry GFP, 3 h; 100% = DMSO control level; GFP response vs DMSO, % at 10 µM; actives 0.51% (n = 330,000);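 active = GFP response versus DMSO above a set limit, roughly screen mean plus 3 SD, cut at about 180% in these data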;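 note: median GFP fluorescence of the barcode-gated MEP2-GFP cells per well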
RPL19A TOR yeast = alters RPL19A-GFP fluorescence in TOR pathway yeast screen | percent response vs DMSO, % at 10 µM | actives 0.3% (n = 330,000) | S. cerevisiae RPL19A-GFP strain, flow cytometry, 3 h; stronger effect = lower value;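 active = percent response vs DMSO below 50%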;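 note: median channel GFP fluorescence of the barcoded RPL19A-GFP strain; lower means less RPL19A-GFP as with rapamycin TOR inhibition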
LAP4-GFP pick2 = reconfirmed LAP4-GFP TOR pathway modulator in yeast; shares compounds with LAP4-GFP MLPCN; S. cerevisiae LAP4-GFP strain, flow cytometry GFP, 3 h; GFP response vs DMSO, % at 10 µM; actives 20% (n = 590); AID 2621;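 active = GFP signal as percent of the solvent control above about 150%, meaning raised reporter expression, limit read from the data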
MEP2-GFP pick2 = yeast MEP2-GFP modulation, second cherry pick. GFP response vs DMSO, % at 10 µM. shares compounds with LAP4-GFP MLPCN. S. cerevisiae MEP2-GFP strain, flow cytometry GFP, 3 h. actives 10% (n = 590);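 active = GFP signal above 150% of the solvent control wells, that is a rise of more than half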;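 note: median channel GFP fluorescence of all gated yeast cells per well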
RPL19A GFP CP2 = yeast RPL19A-GFP TOR reporter modulation, second cherry pick; GFP response vs DMSO, % at 10 µM; actives 3% (n = 590); shares compounds with LAP4-GFP MLPCN; AID 2623; S. cerevisiae RPL19A-GFP strain, flow cytometry GFP, 3 h; stronger effect = lower value; 100% means same as DMSO wells;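 active = under 65% GFP response relative to DMSO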;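 note: median GFP channel fluorescence per well over the all cells gate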
CIT2-GFP pick2 = yeast CIT2-GFP TOR reporter modulation, second cherry pick; shares compounds with LAP4-GFP MLPCN; S. cerevisiae CIT2-GFP strain, flow cytometry GFP, 3 h; DMSO control wells read 100%; GFP response vs DMSO, % at 10 µM; actives 8% (n = 590); AID 2624;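 active = GFP response vs DMSO above about 150%, limit read from the data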;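 note: median green fluorescence per well over all gated yeast cells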
AGP1-GFP pick2 = second confirmation of modulators of TOR reporter AGP1-GFP in yeast; shares compounds with LAP4-GFP MLPCN; S. cerevisiae AGP1-GFP strain, flow cytometry GFP, 3 h; percent response vs DMSO, % at 10 µM; 590 tested, under 10 active;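 active = over 150 percent of DMSO response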;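 note: median GFP channel fluorescence over all cells without mother daughter split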
Yeast autofluor = counter-screen for compound autofluorescence in yeast s288c cells. shares compounds with LAP4-GFP MLPCN. 610 tested, under 10 active. AID 2757. S. cerevisiae s288c, 520 nm autofluorescence, flow cytometry, 3 h; stronger effect = higher value; zero means same as solvent-only cells. fluorescence change (kMESF span) at 33 µM;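 active = fluorescence span over the dose series, or activity score, above about 33, limit read from the data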
Yeast autofl DR = yeast s288c autofluorescence artifact in dose response | shares compounds with LAP4-GFP MLPCN | S. cerevisiae s288c parental, compound autofluorescence, flow cytometry, 3 h | fluorescence change (span) at 33 µM | 110 tested, under 10 active | AID 488829;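 active = fluorescence change span, or the activity score built from it, above 25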
TORC1 bypass = wildtype yeast growth loss with TORC1 bypass cells unaffected; 120 tested, under 10 active; shares compounds with LAP4-GFP MLPCN; S. cerevisiae BY4741 spot growth rating, 48-72 h; stronger effect = lower value; growth rating (0-3) at 30 µM;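 active = growth rating at most 1 for wild type yeast while the TORC1 bypass strain still grows fully, rated 3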
Numbers stand for hits; 0 = inactive; - = not tested or not shown. This is a sample that favours compounds with a hit; in the whole collection about 0.93% have one here.

SMILES	CIT2 TOR yeast	LAP4-GFP MLPCN	AGP1 TOR yeast	MEP2 TOR yeast	RPL19A TOR yeast	Yeast autofluor	others
Cc1ccc(-c2csc3ncnc(NCCC(=O)O)c23)cc1C	0	0	0	0	0	-
Cc1cc(C)c2c(n1)sc1c(-c3ccccc3)c(C#N)c(N)nc12	0	0	0	0	0	-
CCOc1ccc(OCc2ccc(C(=O)N/N=C(\C)c3ccccn3)cc2)cc1	0	0	0	0	0	-
Cc1ccccc1C(=O)NNC(=S)NC(=O)COc1ccccc1	0	0	0	0	0	-
Oc1c(CN2CCN(c3ccccc3)CC2)cc(Br)c2cccnc12	0	224	0	0	0	0
CCCc1cc(N2CCOCC2)n2nc(C)c(-c3ccccc3)c2n1	0	0	0	0	0	-
CN1CCc2c(sc3c2C(=O)NC(c2ccccc2)N3)C1 (stereo not drawn)	0	0	0	0	0	-
COc1cc(S(=O)(=O)Nc2cccc3cn[nH]c23)c(OC)cc1C	167.4	0	0	0	0	-	LAP4-GFP pick2=0;MEP2-GFP pick2=0;RPL19A GFP CP2=0;CIT2-GFP pick2=0;AGP1-GFP pick2=0
CCOc1ccccc1N1CN(C2CCCCC2)CNC1=S	0	0	0	0	0	-
Cc1cc(=O)n2nc(N3CCC(C(=O)NCc4cccc(Br)c4)CC3)sc2n1	0	0	0	0	0	-
COC(=O)C1=C(N)Oc2cc(C)n(CC3CCCO3)c(=O)c2C1c1ccccc1 (stereo not drawn)	0	0	0	0	0	-
O=C(Nc1ccc(NC(=O)c2cc3ccccc3o2)cc1)c1ccco1	0	0	0	0	0	0
CCOC(=O)CS(=O)(=O)c1nc(-c2ccc(F)cc2)cc(C(F)(F)F)n1	0	172.4	0	0	0	0
Cc1cc(O)c(C(=O)/C=C/c2ccc(Cl)cc2)c(=O)o1	0	161	0	0	0	0
CC(C)(C)S(=O)(=O)c1cnc2c(-c3ccc(F)cc3)cnn2c1N	0	0	0	0	0	-
CC(C)OC(=O)CSc1nc2ncccc2[nH]1	0	171	0	0	0	-	LAP4-GFP pick2=0;MEP2-GFP pick2=0;RPL19A GFP CP2=0;CIT2-GFP pick2=0;AGP1-GFP pick2=0
CC1=NNC(=O)/C1=C\c1cn(-c2ccccc2)nc1-c1cccs1	0	263	0	0	0	0
Cc1cc(C)nc(CCNC(=O)c2cc(COc3ccccc3)on2)n1	0	0	0	0	0	-
O=C(CCCNC(=O)c1ccc(Cl)cc1)Nc1ccccc1F	0	0	0	0	0	-
